Experimental data from PubChem BioAssay (NCATS).
Results filed as inconclusive are left out. Active and inactive are the calls of the source. Unless noted, calls come from the whole dose curve; as a rule, active = well fitted curve in the direction sought with a large enough effect; inconclusive = small, poorly fitted or top-dose-only effect, or another doubt; inactive = no such curve, though single readings can be large; an effect the other way counts as inactive or inconclusive. Where a SMILES comes first, the peptide text is derived from it.

What was measured:
[1] = qHTS to identify inhibitors of the type 1 interferon - major histocompatibility complex class I in skeletal muscle: primary screen against the NCATS Mechanism Interrogation Plate v5.0 (MIPE) Libary (AID 1347411); note: nearly all actives have a fitted effect of over 65% in size; note: potency is the fitted concentration of half-maximal effect;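 for activity change, negative = inhibition: plate controls were vehicle for no effect and reference inhibitor for full effect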
Procedure, shortened: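 Immortalized human myoblasts (C25cl48) with HiBit knocked into endogenous HLA-B*08:01 were stimulated with 4 ng/ml IFN-beta and given compounds in 11-point 1:3 titration from 46 uM. After 24 h at 37 C, lytic HiBiT luminescence was read.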

[2] = Primary qHTS for inhibitors of nuclear receptor binding SET domain protein 2 (NSD2) in an isogenic RCH-ACV NSD2 p.E1099K mutant (9B) (AID 1645876); note: nearly all actives have a fitted effect of over 70% in size; note: potency is the fitted concentration of half-maximal effect; for activity change, negative = viability loss: % is set by controls: 0 for no effect and ±100 for the full control effect
[3] = Primary qHTS for inhibitors of nuclear receptor binding SET domain protein 2 (NSD2) in an RCH-ACV wild type WT cells (2C) (AID 1645877); note: nearly all actives have a fitted effect of over 70% in size; note: potency is the fitted concentration of half-maximal effect; for activity change, negative = cell killing: % is set by controls: 0 for no effect and ±100 for the full control effect
[4] = target: Glutathione peroxidase 1 (Homo sapiens) (UniProt P07203); test: Primary qHTS Assay for Inhibitors of Recombinant Selenoprotein Glutathione Peroxidase 1 (GPX1) (AID 1845191); note: nearly all actives have a fitted effect of over 65% in size; for activity, negative = inhibition: % is set by controls: 0 for no effect and ±100 for the full control effect
Procedure, shortened: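 Recombinant GPX1 (10 nM final) was preincubated with compound for 30 min at room temperature, then reacted with 1 mM GSH, 0.5 mM CHP, 0.5 mM NADPH and 100 nM glutathione reductase; NADPH fluorescence (340/450 nm) was read at 0 and 15 min.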

[5] = target: Phospholipid hydroperoxide glutathione peroxidase GPX4 (Homo sapiens) (UniProt P36969); test: Primary qHTS Assay for Inhibitors of Recombinant Selenoprotein Glutathione Peroxidase 4 (GPX4) (AID 1845192); conditions: outcome: dose series up to 50 µM unless noted; note: nearly all actives have a fitted effect of over 65% in size; for activity change, negative = inhibition: series mostly up to about 50 µM; % is set by controls: 0 for no effect and ±100 for the full control effect
Procedure, shortened: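 GR-coupled readout: 100 nM GR, 1 mM GSH, 0.5 mM NADPH; NADPH fluorescence (ex 340/em 450 nm) read at t=0 and after 15 min RT. GPX4 200 nM, preincubated 30 min with compound; substrate 0.5 mM CHP.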

[6] = qHTS drug screen for cell cycle checkpoint inhibitors in PARPi-resistant BRCA-mutant ovarian cancer cell lines. (AID 1963452; calls by dose curve; note: potency is the fitted concentration of half-maximal effect); conditions: PEO1/OlaR viability, CellTiter-Glo luminescence, 96 h; for Z-AUC: stronger effect = lower value
Procedure, shortened: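 PEO1, PEO4 and PEO1/OlaR ovarian cancer cells, 600 per well, exposed 96 h at 37C to a dilution series. Viability read by CellTiter-Glo luminescence, normalized to DMSO and empty wells; activity summarized as Z-AUC.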

[7] = measured here: PEO1 parental Z-AUC

Phospholipid hydroperoxide glutathione peroxidase GPX4 (Homo sapiens), sequence (P36969 whole entry, looked up): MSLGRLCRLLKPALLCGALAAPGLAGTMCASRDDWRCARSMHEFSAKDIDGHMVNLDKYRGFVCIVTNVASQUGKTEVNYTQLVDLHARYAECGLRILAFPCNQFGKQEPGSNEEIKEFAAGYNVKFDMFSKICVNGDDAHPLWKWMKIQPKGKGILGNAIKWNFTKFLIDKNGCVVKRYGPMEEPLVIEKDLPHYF
Glutathione peroxidase 1 (Homo sapiens), sequence (P07203 whole entry, looked up): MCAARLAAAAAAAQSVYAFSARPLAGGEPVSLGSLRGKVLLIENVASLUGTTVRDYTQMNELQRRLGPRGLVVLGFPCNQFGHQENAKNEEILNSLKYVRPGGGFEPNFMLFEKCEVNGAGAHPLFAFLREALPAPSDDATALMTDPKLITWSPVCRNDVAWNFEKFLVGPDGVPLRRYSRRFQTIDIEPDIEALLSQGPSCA

Row | Compound | Potency [1] | Potency [2] | Potency [3] | Potency [4] | Potency [5] | Z-AUC [6] | Z-AUC [6, 7] | Z-AUC ([6]; measured here: PEO4 Z-AUC) | activity change, negative = inhibition [1] | outcome [4] | activity change, negative = inhibition [5] | activity change, negative = viability loss [2] | activity change, negative = cell killing [3] | activity, negative = inhibition [4] | outcome [5] | Potency [6]
1 | COc1ccc([C@@H](O)[C@@H](C)Oc2ccc([C@H]3O[C@H](c4ccc(O[C@H](C)[C@H](O)c5ccc(OC)c(OC)c5)c(OC)c4)[C@H](C)[C@H]3C)cc2OC)cc1OC | inactive | 5250 nM (active) | 5250 nM (active) | inactive | inactive | -1.98 (inactive) | -3.67 | -2.38 |  |  |  |  |  |  |  | 
2 | CCn1c(=O)c(-c2ccc(-c3cncc(C)n3)cc2Cl)cc2cnc(NCCC3CCN(C)CC3)nc21 |  | 1180 nM (active) | 1320 nM (active) |  |  | 1.53 (inactive) | 0.823 | 1.06 | -29.5% [at 5.1 µM] (inactive) | inactive [at 4.49 µM] | -3.33% [at 4.52 µM] (inactive) |  |  |  |  | 
3 | NS(=O)(=O)c1ccc(S(=O)(=O)Nc2cccc3c(Cl)c[nH]c23)cc1 | inactive | 742 nM (active) | 590 nM (active) | inactive | inactive | -0.956 (inactive) | -0.0531 | -0.727 |  |  |  |  |  |  |  | 
4 | O=C(NO)c1cnc(NC2(c3cccc(F)c3)CCCCC2)nc1 | inactive | 14800 nM (active) | 14800 nM (active) | inactive | inactive | -1.41 (inactive) | -0.775 | -0.635 |  |  |  |  |  |  |  | 
5 | COc1cc2c(Oc3ccc4[nH]c(C)cc4c3F)ccnc2cc1OCC1(N)CC1 | inactive | 5900 nM (active) | 3720 nM (active) | inactive | inactive | 0.184 (inactive) | 0.236 | 0.196 |  |  |  |  |  |  |  | 
6 | COc1cc(C)[nH]c(=O)c1CN1CCc2c(Cl)cc([C@H](OC)C3COC3)c(Cl)c2C1=O | inactive | inactive | inactive | inactive | inactive | 1.05 (inactive) | 0.817 | 0.549 |  |  |  |  |  |  |  | 
7 | C[C@H](Nc1nc(N[C@H](C)C(F)(F)F)nc(-c2cccc(Cl)n2)n1)C(F)(F)F | inactive | inactive | inactive | inactive | inactive | -0.138 (inactive) | 0.592 | 0.804 |  |  |  |  |  |  |  | 
8 | O=C(/C=C/c1ccc(/C=C/C(=O)Nc2ccc(C3=NCCN3)cc2)cc1)Nc1ccc(C2=NCCN2)cc1 |  |  |  |  |  | 0.122 (inactive) | 0.179 | 0.581 | -3.84% [at 5.1 µM] (inactive) |  | -10.1% [at 4.52 µM] (inactive) | -16.1% [at 4.96 µM] (inactive) | -11% [at 4.96 µM] (inactive) | 2.37% [at 4.49 µM] (inactive) |  | 
9 | N[C@@H](CCC(=O)O)C(=O)N[C@@H](Cc1c[nH]c2ccccc12)C(=O)O (H-Glu-Trp-OH) | inactive | inactive | inactive | inactive | inactive | 1.08 (inactive) | 0.582 | 0.474 |  |  |  |  |  |  |  | 
10 | CNC(=O)Cn1cc(-c2ccc3c(c2)C(F)CC32NC(=O)N(CC(=O)N(Cc3ccc(F)cc3)C(C)C(F)(F)F)C2=O)cn1 (centres undefined) | inactive | 83.3 nM (active) | 132 nM (active) | inactive | inactive | 0.772 (inactive) | 0.67 | 0.562 |  |  |  |  |  |  |  | 
11 | CNCCn1c(=O)c2cc(OC)c(OC)cc2c2cnc3cc4c(cc3c21)OCO4 |  | 9.6 nM (active) | 6 nM (active) |  |  |  | -3.24 | -2.15 | -8.45% [at 8.44 µM] (inactive) | inactive [at 9.52 µM] |  |  |  |  | inactive [at 9.73 µM] | 7.1 nM (active)
12 | N#Cc1ccc(N(Cc2ccc(Br)cc2)n2cnnc2)cc1 | inactive | inactive | inactive | inactive | inactive | -0.397 (inactive) | -0.74 | -0.908 |  |  |  |  |  |  |  | 
13 | C=CC(=O)N1CCC(CNc2ncnc(N)c2-c2ccc(Oc3ccccc3)cc2)CC1 | inactive | 16600 nM (active) | 5900 nM (active) | inactive | inactive | 1.54 (inactive) | 1.18 | 1.23 |  |  |  |  |  |  |  | 
14 | COc1cc2nccc(Oc3ccc(NC(=O)c4cn(C(C)C)c(=O)n(-c5ccc(F)cc5)c4=O)cc3F)c2cc1OC | inactive | inactive | inactive | inactive | inactive | -0.766 (inactive) | -0.766 | -0.777 |  |  |  |  |  |  |  | 
15 | CCCNC(=O)[C@H]1O[C@@H]1C(=O)N[C@H](C(=O)N1CCC[C@H]1C(=O)OC)C(C)CC (some centres undefined) | inactive | 6610 nM (active) | 7420 nM (active) | inactive | inactive | 0.833 (inactive) | 0.0577 | 0.0351 |  |  |  |  |  |  |  | 
16 | O=C(NCc1ccc(S(=O)(=O)c2cccc(C(F)(F)F)c2)cc1)c1cnc2[nH]ncc2c1 | inactive | 13.2 nM (active) | 26.3 nM (active) | inactive | inactive | -2.19 (inactive) | -2.73 | -2.28 |  |  |  |  |  |  |  | 
17 | Cn1ncc(NC(=O)c2nc(-c3c(F)cccc3F)sc2N)c1N1CC[C@@H](N)[C@H](F)CC1 | inactive | inactive | inactive | inactive | inactive | 0.883 (inactive) | 0.956 | 0.537 |  |  |  |  |  |  |  | 
18 | Cc1cc(-c2cnn3c(NCC4CC(C)(O)C4)cc(Oc4cccnc4)nc23)ccc1C(=O)NC1CC1 (centres undefined) |  | 148 nM (active) | 132 nM (active) |  |  | -0.227 (inactive) | 0.402 | -0.202 | -24.9% [at 5.1 µM] (inactive) | inactive [at 4.49 µM] | -10.8% [at 4.52 µM] (inactive) |  |  |  |  | 
19 | CN(C)C/C=C/C(=O)Nc1cc2c(Nc3ccc(F)c(Cl)c3)ncnc2cc1O[C@H]1CCOC1 | 16500 nM (active) | 2350 nM (active) | 1860 nM (active) | inactive | inactive | -1.12 (inactive) | -0.735 | -1.62 |  |  |  |  |  |  |  | 
20 | Cc1cnc(NC(=O)c2cc(Oc3cnc(C(=O)N(C)C)nc3)c3cc(C)oc3c2)cn1 | inactive | inactive | inactive | inactive | inactive | -1.14 (inactive) | -0.452 | 0.0814 |  |  |  |  |  |  |  | 
21 | COc1ccc(-c2oc3c(CC=C(C)C)c(OC4O[C@H](CO)[C@@H](O)[C@H](O)[C@H]4O)cc(O)c3c(=O)c2OC2O[C@@H](C)[C@H](O)[C@@H](O)[C@H]2O)cc1 (some centres undefined) | inactive | inactive | inactive | inactive | inactive | 0.153 (inactive) | 0.0996 | 0.222 |  |  |  |  |  |  |  | 
22 | CN(C)CCNC(=O)NC[C@H]1CC[C@@H]2[C@H](O1)c1cc(C(F)(F)F)ccc1N[C@H]2c1ccccc1 | inactive | 263 nM (active) | 417 nM (active) | inactive | inactive | -0.264 (inactive) | -0.891 | -1.1 |  |  |  |  |  |  |  | 
23 | Cc1cc(C)cc(Oc2ccc(CNC(=O)[C@H](C)N)cc2C)c1 | inactive | 18600 nM (active) | 18600 nM (active) | inactive | inactive | 1.6 (inactive) | 1.04 | 1.3 |  |  |  |  |  |  |  | 
